From ChEMBL document CHEMBL1201862, “PubChem BioAssay data set” (2004) come the findings set out here.

The campaign covered roughly 53,000 […]. About 4,900 (9.2%) were called active. Cut-off read from the data, not from the text of the source: active = GI50 up to about 1.1 µM and inactive = higher. This excerpt belongs to a sample that is enriched for actives. Results with a measured potency or affinity are listed apart.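 Interpolation was linear, between the two tested concentrations surrounding the appropriate level; five concentrations were tested over 48 hours in 96-well plates. GI50 is the concentration that inhibits growth by half.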

The assay relates to NCI-H522. In words: NCI tumour cell line growth inhibition, 48 h.
Consider MERCURIC CHLORIDE, CHEMBL1374360, for which the GI50 was determined as 518 nM.

The substance DIBUTYLDICHLOROSTANNANE, CHEMBL1088184 came in with a GI50 of 130 nM.

Turning to DICHLORODIPHENYLSTANNANE, CHEMBL1088185, the GI50 worked out at 1000 nM.
